# Assay results reported in PubChem BioAssay (NCATS).
# Several values for one entry are separate records, joined by “and”; a condition that tells them apart may be missing. Equal values may be shown once. Results filed as inconclusive are left out. Entries that show only a call come without a potency. Activity calls are given as the source filed them. Unless noted, calls follow the shape of the full dose curve.
# Columns and labels:
# [1] = target: Peroxisome proliferator-activated receptor gamma (Homo sapiens) (UniProt P37231); assay: qHTS assay for small molecule antagonists of peroxisome proliferator-activated receptor gamma signaling (AID 588537; active = well fitted inhibition curve with a large enough effect in the signal ratio, with a control signal flat, not every such curve was filed as active; the % refers to the signal ratio;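 also: reporter cells co-stimulated with 50 nM rosiglitazone agonist during compound treatment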); settings: HEK293 PPARg-UAS-bla, beta-lactamase ratio, antagonist mode; series mostly up to 76.8 µM
# Chain of Peroxisome proliferator-activated receptor gamma (Homo sapiens) (P37231 whole entry, looked up): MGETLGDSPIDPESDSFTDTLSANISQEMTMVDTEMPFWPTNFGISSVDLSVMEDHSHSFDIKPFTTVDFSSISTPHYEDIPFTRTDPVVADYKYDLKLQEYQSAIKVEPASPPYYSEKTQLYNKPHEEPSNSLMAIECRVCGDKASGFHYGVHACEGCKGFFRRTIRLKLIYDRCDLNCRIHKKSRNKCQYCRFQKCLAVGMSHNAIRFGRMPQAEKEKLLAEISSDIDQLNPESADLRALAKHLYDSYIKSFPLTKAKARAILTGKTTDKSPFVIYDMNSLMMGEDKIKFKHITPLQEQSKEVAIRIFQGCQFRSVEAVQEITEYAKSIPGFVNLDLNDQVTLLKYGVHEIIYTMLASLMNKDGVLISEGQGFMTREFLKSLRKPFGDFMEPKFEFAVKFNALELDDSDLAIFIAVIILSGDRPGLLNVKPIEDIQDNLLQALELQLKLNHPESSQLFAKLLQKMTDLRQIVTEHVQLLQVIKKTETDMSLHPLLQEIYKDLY
# How it was run: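 Cell-based beta-lactamase assay; GW9662 served as the antagonist control. Stimulation used rosiglitazone, final 50 nM, 16 h, 37 C.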
# [2] = target: Vitamin D3 receptor (Homo sapiens) (UniProt P11473); assay: qHTS assay for small molecule antagonists of vitamin D receptor signaling (AID 588541); settings: HEK293T VDR-UAS-bla, beta-lactamase ratio, antagonist mode; series mostly up to 76.7 µM;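 also: receptor activated by calcitriol during compound treatment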
# Chain of Vitamin D3 receptor (Homo sapiens) (P11473 whole entry, looked up): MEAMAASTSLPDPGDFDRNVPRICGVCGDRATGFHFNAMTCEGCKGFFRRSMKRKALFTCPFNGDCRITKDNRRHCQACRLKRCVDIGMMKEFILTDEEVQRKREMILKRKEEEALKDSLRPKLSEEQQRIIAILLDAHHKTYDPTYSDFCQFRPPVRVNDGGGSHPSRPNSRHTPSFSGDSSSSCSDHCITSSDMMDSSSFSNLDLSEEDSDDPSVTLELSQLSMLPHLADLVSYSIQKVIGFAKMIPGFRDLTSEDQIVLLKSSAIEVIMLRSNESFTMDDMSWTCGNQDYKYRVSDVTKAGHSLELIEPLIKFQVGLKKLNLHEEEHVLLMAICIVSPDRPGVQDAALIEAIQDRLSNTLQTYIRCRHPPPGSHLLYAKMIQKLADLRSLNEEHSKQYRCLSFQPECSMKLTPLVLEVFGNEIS
# How it was run: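 Antagonist-mode beta-lactamase reporter assay: HEK293T VDR-UAS-bla cells were exposed to titrated compound alongside 1-alpha,25-dihydroxyvitamin D3 at 3 nM final for 16 h. Values were normalized to the 50 nM agonist control and DMSO basal, with IC50 and efficacy from Hill equation fits.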
# [3] = target: Vitamin D3 receptor (Homo sapiens) (UniProt P11473); assay: qHTS assay for small molecule agonists of vitamin D receptor signaling (AID 588543); settings: HEK293T VDR-UAS-bla, beta-lactamase ratio, 16 h; series mostly up to 76.8 µM
# How it was run: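 Measured: β-lactamase reporter activity (CCF4, 405 nm excitation, 460/530 nm emission) in HEK293T VDR-UAS-bla cells after 16 h compound exposure at 37 °C. Normalization against 50 nM 1α,25-dihydroxyvitamin D3 and DMSO; Hill-fit EC50.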
# [4] = qHTS assay for small molecule agonists of retinoid X receptor alpha signaling (AID 588544); settings: HEK293T RXRa-UAS-bla, beta-lactamase reporter, 18 h; 530 nm emission
# [5] = target: Retinoic acid receptor RXR-alpha (Homo sapiens) (UniProt P19793); assay: as above; settings: HEK293T RXRa-UAS-bla, beta-lactamase reporter, 18 h; series mostly up to 76.7 µM
# Chain of Retinoic acid receptor RXR-alpha (Homo sapiens) (P19793 whole entry, looked up): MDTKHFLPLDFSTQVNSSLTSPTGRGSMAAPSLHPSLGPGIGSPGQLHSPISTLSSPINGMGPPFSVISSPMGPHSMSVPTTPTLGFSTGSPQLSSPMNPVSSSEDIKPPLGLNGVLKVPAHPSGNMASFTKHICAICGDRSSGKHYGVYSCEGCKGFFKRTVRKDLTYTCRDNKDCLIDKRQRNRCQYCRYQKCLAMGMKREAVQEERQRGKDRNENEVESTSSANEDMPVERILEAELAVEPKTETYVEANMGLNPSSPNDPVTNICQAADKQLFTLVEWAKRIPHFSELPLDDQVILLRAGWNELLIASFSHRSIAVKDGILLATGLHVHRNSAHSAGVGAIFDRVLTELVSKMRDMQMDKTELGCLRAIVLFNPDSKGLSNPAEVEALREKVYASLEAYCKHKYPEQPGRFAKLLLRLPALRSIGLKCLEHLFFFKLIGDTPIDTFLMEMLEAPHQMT
# [6] = target: Thyroid hormone receptor beta (Homo sapiens) (UniProt P10828); assay: qHTS assay for small molecule agonists of thyroid hormone receptor beta signaling (AID 588545); settings: TR-UAS-bla GripTite HEK 293, beta-lactamase ratio, agonist mode, 18 h, percent of T3 response, DMSO as zero; series mostly up to 76.7 µM
# Chain of Thyroid hormone receptor beta (Homo sapiens) (P10828 whole entry, looked up): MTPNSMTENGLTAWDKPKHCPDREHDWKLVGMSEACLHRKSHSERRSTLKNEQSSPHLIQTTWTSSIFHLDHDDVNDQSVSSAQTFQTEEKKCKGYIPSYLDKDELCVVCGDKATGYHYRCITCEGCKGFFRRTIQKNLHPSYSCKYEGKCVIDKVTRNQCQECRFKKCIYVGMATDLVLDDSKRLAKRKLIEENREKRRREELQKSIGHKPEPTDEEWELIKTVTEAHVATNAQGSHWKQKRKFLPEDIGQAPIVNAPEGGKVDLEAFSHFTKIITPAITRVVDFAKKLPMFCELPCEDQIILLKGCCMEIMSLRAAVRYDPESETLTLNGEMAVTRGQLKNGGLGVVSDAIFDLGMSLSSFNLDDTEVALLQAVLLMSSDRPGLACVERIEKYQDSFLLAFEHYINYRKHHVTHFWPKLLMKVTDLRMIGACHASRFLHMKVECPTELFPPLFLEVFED
# How it was run: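 TR-UAS-bla GripTite HEK 293 cells (2500/well, medium with 2% charcoal/dextran FBS) were treated in agonist mode for 18 h at 37 C, titrated. Beta-lactamase was read by CCF4 ratio after 2 h; normalized to 10 nM T3 (100%) and DMSO, Hill-fitted for EC50 and efficacy.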
# [7] = qHTS assay for small molecule antagonists of retinoid X receptor alpha signaling (AID 588546; active = well fitted inhibition curve with a large enough effect in the signal ratio, with a control signal flat, not every such curve was filed as active; the % refers to the signal ratio;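 also: cells stimulated with 9-cis-retinoic acid as agonist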); settings: HEK293T RXRa-UAS-bla, beta-lactamase ratio, antagonist mode; measured here: W530 green channel, cytotoxicity proxy
# How it was run: (§1)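 Beta-lactamase reporter inhibition, read as CCF4 fluorescence ratio (ex 405, em 460/530 nm) after 2 h at RT. HEK293T UAS-bla cells, 2500/well, were stimulated with 9-cis-RA at 500 or 100 nM final alongside test compound for 18 h at 37 C.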
# [8] = target: Retinoic acid receptor RXR-alpha (Homo sapiens) (UniProt P19793); assay: as above; settings: HEK293T RXRa-UAS-bla, beta-lactamase ratio, antagonist mode
# How it was run: as §1
# [9] = target: Thyroid hormone receptor beta (Homo sapiens) (UniProt P10828); assay: qHTS assay for small molecule antagonists of thyroid hormone receptor beta signaling (AID 588547; active = well fitted inhibition curve with a large enough effect in the signal ratio, with a control signal flat, not every such curve was filed as active; the % refers to the signal ratio;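 also: cells stimulated with 0.4 nM T3 agonist during compound exposure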); settings: TR-UAS-bla HEK293, beta-lactamase ratio, antagonist mode, 18 h
# How it was run: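 Inhibition of T3-driven (0.4nM final) beta-lactamase reporter activity was measured over 0.59 nM to 92 uM compound after 18 h at 37 C. The cells were GripTite HEK293 TR-UAS-bla in charcoal/dextran-stripped serum, with CCF4 ratio read-out and IC50 from Hill fits.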
# [10] = target: Voltage-gated inwardly rectifying potassium channel KCNH2 (Homo sapiens) (UniProt Q12809); assay: qHTS Assay for Small Molecule Inhibitors of the Human hERG Channel Activity (AID 588834; active = well fitted curve in the direction sought with a large enough effect; an effect the other way counts as inactive or inconclusive;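 also: top concentration of the series differs between compounds; lower thallium flux fluorescence means stronger hERG block; nearly all actives have a fitted effect of over 50% in size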); settings: U2OS BacMam hERG, FluxOR thallium flux fluorescence; series mostly up to 46.1 µM
# Chain of Voltage-gated inwardly rectifying potassium channel KCNH2 (Homo sapiens) (Q12809 whole entry, looked up): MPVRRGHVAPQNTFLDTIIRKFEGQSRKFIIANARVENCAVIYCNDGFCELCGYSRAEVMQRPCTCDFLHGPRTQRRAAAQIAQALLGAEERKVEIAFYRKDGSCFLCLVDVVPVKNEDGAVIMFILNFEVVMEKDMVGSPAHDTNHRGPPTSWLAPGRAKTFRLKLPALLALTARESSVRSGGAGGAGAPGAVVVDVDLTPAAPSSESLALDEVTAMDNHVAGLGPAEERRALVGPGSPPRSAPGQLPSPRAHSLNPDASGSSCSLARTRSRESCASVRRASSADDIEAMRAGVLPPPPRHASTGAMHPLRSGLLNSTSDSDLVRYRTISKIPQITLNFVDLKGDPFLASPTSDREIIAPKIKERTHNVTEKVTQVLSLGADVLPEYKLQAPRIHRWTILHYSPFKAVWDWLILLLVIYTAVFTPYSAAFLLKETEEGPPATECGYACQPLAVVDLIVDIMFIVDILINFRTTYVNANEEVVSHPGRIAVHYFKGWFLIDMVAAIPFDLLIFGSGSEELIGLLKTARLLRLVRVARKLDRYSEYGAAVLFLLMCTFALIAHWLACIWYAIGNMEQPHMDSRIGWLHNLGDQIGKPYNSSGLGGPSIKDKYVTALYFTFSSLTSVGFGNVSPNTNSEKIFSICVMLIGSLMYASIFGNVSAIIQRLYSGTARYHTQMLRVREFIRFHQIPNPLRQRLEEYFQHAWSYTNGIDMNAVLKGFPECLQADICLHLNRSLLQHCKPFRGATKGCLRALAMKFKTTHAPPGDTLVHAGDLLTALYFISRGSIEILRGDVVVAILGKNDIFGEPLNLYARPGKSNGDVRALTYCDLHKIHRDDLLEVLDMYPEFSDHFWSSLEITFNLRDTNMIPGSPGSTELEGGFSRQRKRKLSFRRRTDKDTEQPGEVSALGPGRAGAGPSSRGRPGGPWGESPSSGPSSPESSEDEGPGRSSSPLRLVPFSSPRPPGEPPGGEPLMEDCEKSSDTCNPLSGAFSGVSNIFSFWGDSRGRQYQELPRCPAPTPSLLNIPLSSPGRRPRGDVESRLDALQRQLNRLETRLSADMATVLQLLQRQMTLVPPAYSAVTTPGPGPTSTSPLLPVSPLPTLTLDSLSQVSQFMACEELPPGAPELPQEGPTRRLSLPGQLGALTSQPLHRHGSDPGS
# How it was run: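 Homogeneous FluxOR thallium flux assay using hERG-expressing U2OS cells (BacMam). Compound treatment about 10 minutes preceded stimulation; reduced fluorescence taken as channel block.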
# [11] = target: Luciferin 4-monooxygenase (Photinus pyralis) (UniProt P08659); assay: Biochemical firefly luciferase enzyme assay for NPC (AID 624030; active = well fitted curve in the direction sought with a large enough effect; an effect the other way counts as inactive or inconclusive;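 also: purified P. pyralis luciferase at 10 nM with luciferin and ATP substrate; nearly all actives have a fitted effect of over 70% in size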); settings: purified P. pyralis luciferase, luminescence, 5 min; series mostly up to 58.6 µM
# Chain of Luciferin 4-monooxygenase (Photinus pyralis) (P08659 whole entry, looked up): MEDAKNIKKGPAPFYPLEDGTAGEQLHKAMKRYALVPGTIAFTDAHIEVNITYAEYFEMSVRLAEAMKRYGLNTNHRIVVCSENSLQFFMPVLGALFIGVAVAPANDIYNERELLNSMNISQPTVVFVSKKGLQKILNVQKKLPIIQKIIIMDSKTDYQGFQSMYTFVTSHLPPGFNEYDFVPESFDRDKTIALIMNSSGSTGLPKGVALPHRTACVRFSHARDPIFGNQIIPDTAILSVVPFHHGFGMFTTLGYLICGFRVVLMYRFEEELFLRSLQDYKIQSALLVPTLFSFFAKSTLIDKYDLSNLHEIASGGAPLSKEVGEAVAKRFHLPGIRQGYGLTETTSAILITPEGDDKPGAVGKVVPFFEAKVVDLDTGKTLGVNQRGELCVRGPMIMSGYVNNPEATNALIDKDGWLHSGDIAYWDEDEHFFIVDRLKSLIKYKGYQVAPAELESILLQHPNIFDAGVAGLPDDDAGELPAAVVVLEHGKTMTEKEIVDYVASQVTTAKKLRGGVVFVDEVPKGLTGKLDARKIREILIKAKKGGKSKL
# How it was run: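 Direct inhibition of firefly luciferase enzyme (10 nM final, 50 mM Tris Acetate) assessed by luminescence within 5 minutes. Percent activity scaled between DMSO and PTC124 positive control, with concentration-effect curves classified by fit quality and response.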
# [12] = S16 Schwann cell PMP22 intronic element firefly luciferase assay (AID 624032; active = well fitted curve in the direction sought with a large enough effect; an effect the other way counts as inactive or inconclusive; also: nearly all actives have a fitted effect of over 30% in size); settings: S16 rat Schwann cells, PMP22 element FLuc, 24 h; series mostly up to 57.5 µM
# How it was run: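 Luciferase reporter of PMP22 intronic-element expression in stably transfected S16 rat Schwann cells, read by ONE-Glo luminescence after 24 h compound exposure at 37 C. Activity scaled between DMSO (0%) and positive-control PTC124; concentration-effect curves quality-classified.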
# [13] = S16 Schwann cell PMP22 intronic element beta-lactamase assay (AID 624044); settings: S16 rat Schwann cells, PMP22 element beta-lactamase FRET, 24 h; series mostly up to 38.3 µM; also: nearly all actives have a fitted effect of over 15% in size
# How it was run: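 Beta-lactamase reporter under a PMP22 intronic regulatory element in stable S16 rat Schwann cells; 24 h compound exposure. 460 nm blue signal normalized between DMSO (0%) and potassium clavulanate, with 535 nm FRET tracking viability; curves classed by r2 and response.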
# [14] = S16 Schwann cell viability assay (CellTiter-Glo assay) (AID 624031; active = well fitted curve in the direction sought with a large enough effect; an effect the other way counts as inactive or inconclusive;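 also: cellular ATP luminescence as a viability measure; nearly all actives have a fitted effect of over 70% in size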); settings: S16 rat Schwann cells viability, 24 h; series mostly up to 57.5 µM
# How it was run: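 Native S16 rat Schwann cells in DMEM/10% FBS without phenol red were incubated overnight, then exposed to compounds for 24 h at 37 °C/5% CO2. Viability was read as ATP luminescence (CellTiter-Glo), normalized to no-cell wells and DMSO (0%).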
SMILES,outcome [1],outcome [2],outcome [3],max response [4],outcome [5],outcome [6],max response [7],max response [8],activity change % (negative = inhibition) [9],Potency [10],Potency [11],Potency [12],Potency [13],Potency [14]
CC(C)=O,inactive,inactive,inactive,9.06%,inactive,inactive,9.42%,3.03% (inactive),-5.42% (inactive),inactive,inactive,inactive,,
O=S(=O)(O)O,inactive,,,-13.7% and 0.0864%,inactive,inactive,-14.3% and 12.6%,-0.45% (inactive) and -13.7% (inactive),16% (inactive) and -10.1% (inactive),inactive,inactive,inactive,inactive,
CC1(C)C(C=C(Cl)Cl)C1C(=O)OCc1cccc(Oc2ccccc2)c1 (stereo not given),,inactive,,,,,-5.2% [middle of 4 runs],-8.16% (inactive) [middle of 4 runs],3.43% (inactive) [middle of 4 runs],inactive,,inactive,inactive,
CCCCC(CC)COC(=O)CC(C(=O)OCC(CC)CCCC)S(=O)(=O)O (stereo not given),,,inactive,,,inactive,,,-5.51% (inactive),,,inactive,inactive,inactive
CC(O)CO (stereo not given),inactive,inactive,inactive,-9.84% and -15.2%,inactive,inactive,-2.37% and -5.47%,9.68% (inactive) and 0.556% (inactive),11.6% (inactive) and -10.9% (inactive),inactive,inactive,inactive,inactive,inactive
CC1=CCC(C(C)(C)O)CC1 (stereo not given),inactive,inactive,inactive,-10.8%,inactive,inactive,1.88%,-18.6% (inactive),-18.4% (inactive),inactive,inactive,inactive,inactive,inactive
C=C(NC(=O)C(=C)NC(=O)c1csc(C2=N[C@@H]3c4csc(n4)[C@H]4NC(=O)c5csc(n5)[C@H]([C@](C)(O)[C@@H](C)O)NC(=O)[C@H]5CSC(=N5)C(=CC)NC(=O)C([C@@H](C)O)NC(=O)c5csc(n5)[C@]3(CC2)NC(=O)[C@H](C)NC(=O)C(=C)NC(=O)[C@H](C)NC(=O)C([C@@H](C)CC)NC2C=Cc3c([C@H](C)O)cc(nc3C2O)C(=O)O[C@@H]4C)n1)C(N)=O (stereo not given in full),,,,,,,,,,inactive,,,,
